The nature of test [1]: A CellTox Green Cytotoxicity Assay to monitor cytotoxicity in HepG2 cells - 8 hour (AID 1224890). Also: nearly all actives have a fitted effect of over 45% in size. In short, it runs like this: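 Continuous culture of HepG2 cells with a membrane-impermeant DNA dye; rising fluorescence marks dead cells. Compound exposure lasted up to 40 h at 37 C, with reads every 8 h from 0 h.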
A short description of test [2]: qHTS assay to identify small molecule antagonists of the androgen receptor (AR) signaling pathway using the MDA cell line in the presence of 0.5 nM R1881 - cell viability counter screen (AID 1259242). Also: nearly all actives have a fitted effect of over 45% in size. Also: potency is read from the fitted curve at half-maximal effect. Put shortly: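 Fluorescence from CellTiter-Fluor, which reports protease activity of live cells, was read 30 min after reagent addition to MDA-kb2 cells that had been incubated 16 hr with compound and 0.5 nM R1881.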
(In qHTS, concentration-response curves come from the screen itself.)

Test [3] is described as follows: qHTS assay to identify small molecule HDAC inhibitors (AID 1259364). Also: nearly all actives have a fitted effect of over 45% in size. Also: potency is read from the fitted curve at half-maximal effect. Put shortly:
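Endogenous HDAC class I/II activity was measured in wild-type HCT-116 cells by HDAC-Glo luminescence after 2 h compound treatment.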

A short description of test [4]: qHTS assay to identify small molecule HDAC inhibitors - cell viability counter screen (AID 1259365). Also: nearly all actives have a fitted effect of over 50% in size. Also: potency is read from the fitted curve at half-maximal effect. Put shortly: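 Measured quantity is CellTiter-Glo luminescence from wild-type HCT-116 cells after compound incubation of 2hr at 37C, 5% CO2; reagent developed 30min at room temperature.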
Test [5] can be described thus: qHTS assay to identify small molecule antagonists of the estrogen receptor alpha (ER-alpha) signaling pathway using the BG1 cell line in the presence of 0.1 nM 17-beta-estradiol - cell viability counter screen (AID 1259241). Also: nearly all actives have a fitted effect of over 40% in size. Also: potency is read from the fitted curve at half-maximal effect. In short, it runs like this:
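In this screen, hormone-deprived VM7Luc4E2 cells were seeded at 4,000 per well, dosed with compound and 0.1 nM estradiol final, and incubated 22 hr at 37C and 5% CO2; fluorogenic live-cell protease signal reported viability.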

Test [6] has as its target Androgen receptor (Homo sapiens) (UniProt P10275). Nature of the test: qHTS assay to identify small molecule antagonists of the androgen receptor (AR) signaling pathway using the MDA cell line in the presence of 0.5 nM R1881 (AID 1259243). Also: nearly all actives have a fitted effect of over 50% in size. Also: potency is read from the fitted curve at half-maximal effect. In short, it runs like this:
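Inhibition of R1881 (0.5 nM final) induced reporter signal was measured in human MDA-kb2 cells; note the MMTV promoter also responds to GR. Exposure lasted 16 hr at 37C.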

The target in test [7] is Estrogen receptor (Homo sapiens) (UniProt P03372). Nature of the test: qHTS assay to identify small molecule antagonists of the estrogen receptor alpha (ER-alpha) signaling pathway using the BG1 cell line in the presence of 0.1 nM 17-beta-estradiol (AID 1259244). Also: nearly all actives have a fitted effect of over 50% in size. Also: potency is read from the fitted curve at half-maximal effect. Put shortly:
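Quantitative high-throughput screen in VM7Luc4E2 cells: compound plus 0.1 nM E2 (final), 22 h, 37C, 5% CO2; ONE-Glo added, 30 min room temperature, luminescence measured.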

Test [8] is described as follows: qHTS assay to identify small molecule agonists of the sonic hedgehog signaling (Shh) pathway - cell viability counter screen (AID 1259366). Also: nearly all actives have a fitted effect of over 50% in size. Also: potency is read from the fitted curve at half-maximal effect. Put shortly: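 In quantitative high-throughput format, 3T3 Gli1-Luc cells were exposed to compounds for 24hr and multiplexed for viability using CellTiter-Fluor, incubated 1hr at 37C before the fluorescence read.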
Test [9] in a line: qHTS assay to identify small molecule antagonists of the sonic hedgehog signaling (Shh) pathway - cell viability counter screen (AID 1259367). Also: nearly all actives have a fitted effect of over 55% in size. Also: potency is read from the fitted curve at half-maximal effect. Put shortly: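 NIH/3T3-derived Gli1-Luc reporter cells (2,000 per well) rested 4 hr at 37 C, then received DMSO compounds plus conditioned medium. After 23 hr of treatment, CellTiter-Fluor was added for 1 hr at 37C and fluorescence read.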

A short description of test [10]: qHTS assay to identify small molecule phospholipidosis (PLD) inducers (AID 1259344; active = well fitted curve in the direction sought with a large enough effect; an effect the other way counts as inactive or inconclusive). In short, it runs like this:
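HepG2 cells on collagen I, attached 4 h at 37 C, were co-treated with compound and LipidTOX Red dye for 24 h at 37 C, then fixed with paraformaldehyde plus Hoechst 33342 and imaged by high-content microscopy for phospholipid accumulation.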

Molecules are shown by their SMILES. A number with no mark means an inactive call. Records with an inconclusive call do not appear. Activity calls are given as the source filed them. Unless noted, calls follow the shape of the dose curve; as a rule, active = well fitted curve in the direction sought with a large enough effect in the repeat runs; inconclusive = weak or mixed curves; inactive = no such curve, though single readings can be large; an effect the other way counts as inactive or inconclusive.

Estrogen receptor (Homo sapiens), sequence (P03372 whole entry, looked up): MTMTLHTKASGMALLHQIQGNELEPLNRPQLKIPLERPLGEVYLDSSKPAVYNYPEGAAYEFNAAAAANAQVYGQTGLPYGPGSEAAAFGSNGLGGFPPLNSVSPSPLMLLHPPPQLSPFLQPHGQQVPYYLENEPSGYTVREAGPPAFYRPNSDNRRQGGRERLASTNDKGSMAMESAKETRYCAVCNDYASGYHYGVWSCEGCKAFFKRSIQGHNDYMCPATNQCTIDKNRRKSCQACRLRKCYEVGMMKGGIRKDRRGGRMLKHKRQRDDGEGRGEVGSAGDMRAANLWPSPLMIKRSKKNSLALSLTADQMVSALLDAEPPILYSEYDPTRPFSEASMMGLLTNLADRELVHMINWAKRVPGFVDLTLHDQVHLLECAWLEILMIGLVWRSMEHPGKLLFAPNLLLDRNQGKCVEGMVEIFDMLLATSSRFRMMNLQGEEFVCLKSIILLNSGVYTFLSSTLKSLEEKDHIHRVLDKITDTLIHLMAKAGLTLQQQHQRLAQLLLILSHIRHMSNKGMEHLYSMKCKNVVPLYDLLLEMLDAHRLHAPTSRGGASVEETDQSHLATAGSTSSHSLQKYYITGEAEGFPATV
Androgen receptor (Homo sapiens), sequence (P10275 whole entry, looked up): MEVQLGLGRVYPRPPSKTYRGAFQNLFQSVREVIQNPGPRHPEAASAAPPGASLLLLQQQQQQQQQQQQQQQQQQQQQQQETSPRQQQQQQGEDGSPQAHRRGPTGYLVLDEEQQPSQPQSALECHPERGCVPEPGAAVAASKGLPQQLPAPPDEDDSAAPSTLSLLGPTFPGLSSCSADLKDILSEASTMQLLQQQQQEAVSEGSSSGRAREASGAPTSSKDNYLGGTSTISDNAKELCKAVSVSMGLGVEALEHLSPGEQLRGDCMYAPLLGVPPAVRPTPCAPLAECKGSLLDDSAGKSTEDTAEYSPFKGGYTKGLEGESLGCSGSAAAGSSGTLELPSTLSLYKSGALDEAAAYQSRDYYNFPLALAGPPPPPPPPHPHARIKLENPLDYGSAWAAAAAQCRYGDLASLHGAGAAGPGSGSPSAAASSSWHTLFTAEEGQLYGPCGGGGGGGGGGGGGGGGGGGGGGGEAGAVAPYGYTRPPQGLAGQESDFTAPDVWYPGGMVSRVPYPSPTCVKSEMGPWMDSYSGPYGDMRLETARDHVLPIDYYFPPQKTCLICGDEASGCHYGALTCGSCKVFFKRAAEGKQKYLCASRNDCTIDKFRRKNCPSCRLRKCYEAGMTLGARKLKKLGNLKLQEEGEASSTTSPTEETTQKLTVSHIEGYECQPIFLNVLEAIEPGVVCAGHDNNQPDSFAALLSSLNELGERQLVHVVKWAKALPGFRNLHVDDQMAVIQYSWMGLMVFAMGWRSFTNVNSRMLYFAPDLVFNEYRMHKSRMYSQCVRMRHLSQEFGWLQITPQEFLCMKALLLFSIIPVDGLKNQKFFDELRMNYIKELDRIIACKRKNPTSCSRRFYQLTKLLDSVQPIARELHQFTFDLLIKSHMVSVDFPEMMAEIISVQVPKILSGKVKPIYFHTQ

Turning to `Cc1occc1C(=O)Nc1ccc(C(=O)N2CCC(F)(F)/C(=C\C(=O)N3CCC(N4CCCCC4)CC3)c3ccccc32)cc1`, the Potency entry in test [1], in test [2], in test [3] and in test [4] was “inactive” throughout.
For the molecule `CCOCCn1c(C2CCN(CCc3ccc(C(C)(C)C(=O)O)cc3)CC2)nc2ccccc21`, the Potency result in test [5], in [2], in test [6], in [7], in test [3] and in test [4] was “inactive” throughout. Also, the Potency entry in test [8] and in test [9] was “inactive” each time.
`CNCCCC1c2ccccc2C=Cc2ccccc21`: the Potency result in test [1], in test [5], in [7], in test [3] and in [4] was “inactive” in each case.
Regarding `Oc1cc(O)c(Cl)cc1Cl`, the Potency result in [1], in test [5], in [7], in test [4], in test [8] and in [9] was “inactive” each time.
On to `CCCCCCCC/C=C\CCCCCCCC(=O)OC(CO)CO`, for which the Potency result in test [1], in test [5], in [3], in test [4], in test [8] and in test [9] was “inactive” in each case.
Turning to `COc1cc2ncnc(Nc3ccc(F)c(Cl)c3)c2cc1OCCCN1CCOCC1`, the Potency entry in [5], in [2] and in test [3] was “inactive” each time. Besides, the Potency in test [6] is 26.6 µM (active); in [8], 15 µM (active). Besides, in test [10], the molecule was called inactive.
`Fc1ccccc1[C@@H](F)COC1CCC(Nc2ncnc3[nH]ncc23)CC1` (some centres undefined): the Potency entry in test [1], in test [4] and in test [8] was “inactive” throughout. In [6], the Potency was 15.4 µM (active).
For `CCCCC(=O)O[C@]1(C(=O)CO)[C@@H](C)C[C@H]2[C@@H]3CCC4=CC(=O)C=C[C@]4(C)[C@@]3(F)[C@@H](O)C[C@@]21C`, the Potency result in [1], in test [5], in test [7], in [3], in test [4] and in [9] was “inactive” throughout.
Consider `C=CC(=O)NCOCC(C)C`, for which the Potency result in test [1], in [5], in test [4], in test [8] and in [9] was “inactive” throughout.
Regarding `CCOC(=O)CC(=O)C(=O)OCC`, the Potency entry in [1], in [5], in test [3], in test [4], in [8] and in test [9] was “inactive” each time.
Regarding `CC1CC(=O)NN=C1c1ccc(NCC(C)(C)NCC(O)COc2cc(Cl)ccc2C#N)cc1` (centres undefined), the Potency entry in test [1], in [5], in [7], in [3], in test [4] and in test [8] was “inactive” throughout. Besides, the Potency entry in test [9] is “inactive”.
As for `NC(=O)Nc1ccc(Cl)cc1`, the Potency entry in test [5], in test [2], in test [7], in test [3], in [4] and in test [8] was “inactive” each time. The Potency result in test [9] is “inactive”.
On to `NC(=O)N(O)[C@@H]1C=C[C@H](Oc2cccc(Oc3ccc(F)cc3)c2)C1`, for which the Potency result in [3], in test [4], in test [8] and in test [9] was “inactive” each time.
Regarding `O=C(CCCN1CCN(c2ccc(F)cc2)CC1)NC1c2ccccc2CSc2ccccc21` (centres undefined), the Potency result in test [1], in test [5], in [3] and in [4] was “inactive” throughout. In addition, in test [10], the molecule was classed as inactive.
Take `CN1CCN(CCCN2c3ccccc3Sc3ccc(S(=O)(=O)N(C)C)cc32)CC1`: the Potency result in test [5], in test [2] and in test [4] was “inactive” each time. Further, the Potency in [8] is 11.9 µM (active).
In the case of `O=C(C(=O)c1ccccc1)c1ccccc1`, the Potency result in test [1], in [5], in test [3], in test [4], in test [8] and in test [9] was “inactive” throughout.
Turning to `O=C(N[C@@H](c1ccccc1)[C@@H]1CCCCN1)c1cccc(C(F)(F)F)c1Cl`, the Potency entry in test [1], in [5] and in test [4] was “inactive” in each case. Also, the figures for the Potency in test [8] and in test [9] were 30.6 µM (active) and 54.5 µM (active), respectively.
Regarding `CC(=O)OCC(=O)[C@@]12OC(C)(C)O[C@@H]1C[C@H]1[C@@H]3C[C@H](F)C4=CC(=O)C=C[C@]4(C)[C@@]3(F)[C@@H](O)C[C@@]12C`, the Potency entry in test [1], in test [5], in test [7], in test [3], in test [4] and in test [8] was “inactive” in each case. Moreover, the Potency entry in test [9] was “inactive”.
For the molecule `CO[C@@]12[C@H](COC(N)=O)C3=C(C(=O)C(C)=C(N)C3=O)N1C[C@@H]1N[C@@H]12`, the Potency entry in test [1], in [2] and in [4] was “inactive” in each case. For the same molecule, the call in test [10] was inactive.
As for `COc1ccccc1N=Nc1c(S(=O)(=O)O)cc2cc(S(=O)(=O)O)cc(NC(C)=O)c2c1O`, the Potency entry in [1] and in test [3] was “inactive” in each case. The Potency in [5] is 22.9 µM (active); in test [4], 25.7 µM (active); in [9], 25.7 µM (active).
For the molecule `CCC(Cc1ccccc1)(C(=O)c1ccc(N2CCOCC2)cc1)N(C)C` (centres undefined), the Potency result in [1], in test [5], in test [4], in [8] and in test [9] was “inactive” in each case.
On to `CCC(C)(O)CCC=C(C)C` (centres undefined), for which the Potency entry in test [1], in [5], in test [7], in test [3], in test [4] and in test [8] was “inactive” in each case. Moreover, the Potency result in test [9] is “inactive”.
In the case of `C=CC(C)(C)CC(=O)OC`, the Potency result in [1], in [5], in test [3], in test [4], in [8] and in [9] was “inactive” throughout.
Regarding `Cc1cc2nc3ccc(=[N+](C)C)cc-3sc2cc1N`, the Potency entry in test [1] and in [9] was “inactive” in each case. The Potency was 2.66 µM (active) in test [2], 1.5 µM (active) in test [6], 26.6 µM (active) in [7] and 10.6 µM (active) in test [3].
With `N#C/C(=C1\SCC(c2ccccc2Cl)S1)n1ccnc1` (centres undefined), the Potency entry in test [1], in [5], in [3], in test [4] and in [9] was “inactive” throughout.
For the molecule `OC/C(Br)=C(\Br)CO`, the Potency result in test [1], in test [5], in test [7], in test [3], in [4] and in [9] was “inactive” in each case.
Turning to `CC(C)CCCCCOC(=O)CCCCC(=O)OCCCCCC(C)C`, the Potency entry in test [1], in [5], in test [3], in test [4], in test [8] and in test [9] was “inactive” each time.
As for `N#C/C(=C1/SC[C@@H](c2ccc(Cl)cc2Cl)S1)n1ccnc1`, the Potency entry in [1], in test [5], in [3], in test [4] and in test [9] was “inactive” each time.
Consider `COCCOC(=O)C1=C(C)NC(C)=C(C(=O)OC/C=C/c2ccccc2)C1c1cccc([N+](=O)[O-])c1` (centres undefined), for which the Potency result in test [1], in test [5], in test [3], in [4] and in [9] was “inactive” throughout.
With `Nc1ccc(S(=O)(=O)O)cc1`, the Potency entry in test [1], in test [5], in [7], in test [3], in test [4] and in test [8] was “inactive” each time. Also, in test [9], the Potency result was “inactive”.
Regarding `Cc1nccn1-c1ccc(Sc2cccc(C3(C(N)=O)CCOCC3)c2)cc1`, the Potency entry in test [1], in [4], in test [8] and in test [9] was “inactive” each time. Further, the Potency in [7] was 3.06 µM (active).
With `CO[Si](C)(OC)OC`, the Potency result in [1], in test [5], in test [7], in test [3], in [4] and in [8] was “inactive” each time. Besides, the Potency entry in test [9] is “inactive”.
Consider `COC(=O)CC(=O)C(C)(C)C`, for which the Potency result in test [1], in [5], in test [7], in test [3], in test [4] and in test [8] was “inactive” in each case. Besides, the Potency result in test [9] was “inactive”.
Regarding `c1ccc(COCc2ccccc2)cc1`, the Potency result in [1], in test [5], in [7], in test [3], in [4] and in [8] was “inactive” throughout. The Potency entry in test [9] was “inactive”.
In the case of `CCCCN(CCCC)C(=S)SSC(=S)N(CCCC)CCCC`, the Potency result in test [1], in [5], in [7], in test [4] and in test [9] was “inactive” in each case.
